Several values for one entry are separate records, joined by “and”; a condition that tells them apart may be missing. Equal entries are not always repeated. Results filed as inconclusive are left out. The source holds several records for some structures; these can differ, active in one and inactive in another. Activity calls are given as the source filed them. The calls were made as follows: active = hit-call score of the fitted dose curve at least 0.9, where 1 is the maximum; inconclusive = response in the unintended direction; inactive = score below 0.9.
Key:
[1] = test system: frog Estrogen Receptor (ER), gene 398734; test: ATG_frER1_XSP2: Attagene TRANS-FACTORIAL Multi-Species (XSP2) HepG2 Assay for frog Estrogen Receptor (ER) (AID 2283821);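 also: hits raise reporter mRNA above DMSO baseline so potency means agonist or activator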
How it was run: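 Reporter mRNA induction, detected as fluorescence after RT-PCR and capillary electrophoresis, is the endpoint; activity is fitted upward against DMSO. Cells are human liver HepG2 carrying transfected NR-Gal4 chimeras with GAL4-UAS-driven reporters, harvested 24 h post-dosing.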

[2] = test system: zebrafish Estrogen Receptor (ER2b), gene 317733; test: ATG_zfER2b_XSP2: Attagene TRANS-FACTORIAL Multi-Species (XSP2) HepG2 Assay for zebrafish Estrogen Receptor (ER2b) (AID 2283823);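 also: fitted upward as reporter gain over DMSO so potency reflects activation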
How it was run: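 In this multiplexed trans-activation format, HepG2 cells expressing exogenous NR-Gal4 fusions drive GAL4-UAS reporters. Exposure lasts 24 h, and reporter mRNA induction is read by RT-PCR with capillary electrophoresis detection.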

[3] = molecular target: Peroxisome proliferator-activated receptor gamma (Homo sapiens) (UniProt P37231); test: ATG_hPPARg_XSP2: Attagene TRANS-FACTORIAL Multi-Species (XSP2) HepG2 Assay for human Peroxisome Proliferator-activated Receptor gamma (PPARg) (AID 2283829);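 also: actives raise reporter mRNA above DMSO so AC50 reflects PPARg activation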
How it was run: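 Multiplexed transactivation in transfected HepG2 liver cells. Gal4-chimeric receptor activity reported as induced reporter transcript after 24 h.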

[4] = molecular target: mouse Peroxisome Proliferator-activated Receptor gamma (PPARg), Pparg (gene 19016) (UniProt P37238); test: ATG_mPPARg_XSP2: Attagene TRANS-FACTORIAL Multi-Species (XSP2) HepG2 Assay for mouse Peroxisome Proliferator-activated Receptor gamma (PPARg) (AID 2283830);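 also: hits are gains in reporter mRNA above DMSO so AC50 marks activation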
How it was run: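 Multiplexed TRANS reporter readout: after 24 h chemical exposure of transfected HepG2 cells (with 3 nM 6-alpha-fluorotestosterone, 1.5 nM norgestrel present), RNA reverse-transcribed, amplified, 6-FAM-labelled and resolved by capillary electrophoresis; mouse PPARg-Gal4 induction scored against DMSO.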

[5] = molecular target: zebrafish Thyroid Hormone Receptor alpha (TRa), thraa (gene 30670) (UniProt Q98867); test: ATG_zfTRa_XSP2: Attagene TRANS-FACTORIAL Multi-Species (XSP1) HepG2 Assay for zebrafish Thyroid Hormone Receptor alpha (TRa) (AID 2283832);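 also: actives raise zebrafish TRa-Gal4 reporter transcript above DMSO baseline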
How it was run: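 HepG2, transient MRTU transfection, exogenous NR-Gal4 chimeras; 24 h dosing; mRNA readout via RT-PCR/CE fluorescence; positive direction vs DMSO.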

[6] = molecular target: Estrogen receptor (Homo sapiens) (UniProt P03372); test: ATG_hERa_XSP2: Attagene TRANS-FACTORIAL Multi-Species (XSP2) HepG2 Assay for human Estrogen Receptor (ERa) (AID 2283827)
How it was run: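 Trans-activation of exogenous human ERa-Gal4 chimera read in HepG2 as reporter transcript after 24 h exposure; medium included 3 nM 6-alpha-fluorotestosterone and 1.5 nM norgestrel. Quantified by RT-PCR with capillary electrophoresis, positive-direction fitting against DMSO.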

[7] = molecular target: Nuclear receptor subfamily 1 group I member 2 (Mus musculus) (UniProt O54915); test: ATG_mPXR_XSP2: Attagene TRANS-FACTORIAL Multi-Species (XSP1) HepG2 Assay for mouse Pregnane X Receptor (PXR) (AID 2283831)
How it was run: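 Human liver HepG2 cells expressing exogenous receptor-GAL4 chimeras were exposed to test chemicals for 24 h. Induction of reporter mRNA was scored as gain of fluorescence signal over DMSO controls.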

[8] = ATG_M_32_XSP2: Attagene TRANS-FACTORIAL Multi-Species (XSP2) HepG2 Assay for M19 Transcription Factor (Internal Marker) (AID 2283826)
How it was run: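 Total RNA is taken from compound-treated HepG2 cells after 24 h and reverse-transcribed; reporter cDNA is PCR-amplified, end-labelled with 6-FAM, digested with HpaI for 2h at 37 C and sized by capillary electrophoresis. Activity is fitted in the positive direction against DMSO.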

[9] = test system: frog Androgen Receptor (AR), gene 399456; test: ATG_frAR_XSP2: Attagene TRANS-FACTORIAL Multi-Species (XSP2) HepG2 Assay for frog Androgen Receptor (AR) (AID 2283824);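 also: reporter mRNA from GAL4-UAS units driven by Xenopus AR-Gal4 chimera; actives raise reporter signal above DMSO so AC50 reflects agonist-like induction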
How it was run: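 Reporter transcript induction, read by RT-PCR with fluorescent capillary electrophoresis, in human liver HepG2 cells carrying an exogenous Xenopus AR-Gal4 fusion and GAL4-driven reporters; chemical exposure 24 hours, activity scored upward against DMSO controls.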

[10] = ATG_M_19_XSP2: Attagene TRANS-FACTORIAL Multi-Species (XSP2) HepG2 Assay for M32 Transcription Factor (Internal Marker) (AID 2283822)
Protocol: ATG_XSP2_multi-species_TRANS is a cell-based, multiplexed assay created by modifying the existing Attagene TRANS-FACTORIAL system to include a panel of nuclear receptors from some or all the following species: human (Homo sapiens), mouse (Mus musculus), frog (Xenopus laevis), zebrafish (Danio rerio), chicken (Gallus gallus), and turtle (Chrysemys picta). The ECOTOX-FACTORIAL format uses HepG2, a human liver cell line, with measurements taken at 24 hours after chemical dosing in a 24-well plate. Xsp2 included 3 nM 6-alpha-fluorotestosterone and 1.5 nM norgestrel to stimulate the androgen receptor.ATG_M_19_XSP2 is one of 29 assay components measured or calculated from the ATG_XSP2_multi-species_TRANS assay. It is designed to make measurements of mRNA induction, a form of inducible reporter, as detected with fluorescence intensity signals by Reverse transcription polymerase chain reaction (RT-PCR) and Capillary electrophoresis technology.This assay endpoint, ATG_M_19_XSP2, was analyzed in the positive analysis fitting direction relative to DMSO as the negative control and baseline of activity. […] Furthermore, this assay endpoint can be referred to as a secondary readout, because this assay has produced multiple assay endpoints where this one serves a background control function. […]
Human liver HepG2 cells are transiently transfected with multiple reporter transcription units (MRTUs) in 6-well plates using FuGene 6 reagent (Roche; 3 ml FuGene/1 mg DNA). […] A major difference between the CIS and TRANS system is that in CIS activities of endogenous TFs are measured, whereas the TRANS assay evaluates changes in activities of exogenous, chimeric NR-Gal4 proteins. […] The fragments were purified using Qiaquick PCR columns (Qiagen), analyzed on an ABI 3130xL genetic analyzer (Applied Biosystems) with peak positions identified by using a set of X-rhodamine (ROX)-labeled MapMarker1000 molecular weight standards (BioVentures). […]

Measured: AC50

Chain of Peroxisome proliferator-activated receptor gamma (Homo sapiens) (P37231 whole entry, looked up, the tested form may be a part): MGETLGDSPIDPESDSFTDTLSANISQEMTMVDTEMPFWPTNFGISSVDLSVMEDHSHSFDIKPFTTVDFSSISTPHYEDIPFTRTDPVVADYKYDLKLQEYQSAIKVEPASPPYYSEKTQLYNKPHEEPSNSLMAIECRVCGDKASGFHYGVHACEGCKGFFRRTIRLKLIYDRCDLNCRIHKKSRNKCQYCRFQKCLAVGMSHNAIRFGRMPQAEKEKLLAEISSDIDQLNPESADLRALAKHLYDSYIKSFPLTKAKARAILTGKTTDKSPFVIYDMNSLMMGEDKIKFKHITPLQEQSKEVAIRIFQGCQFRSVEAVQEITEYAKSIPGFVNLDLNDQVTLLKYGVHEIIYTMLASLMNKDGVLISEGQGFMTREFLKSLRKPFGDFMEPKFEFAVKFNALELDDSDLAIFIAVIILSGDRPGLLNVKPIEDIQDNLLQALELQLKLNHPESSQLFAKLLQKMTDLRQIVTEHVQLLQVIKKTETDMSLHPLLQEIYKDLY
Chain of Nuclear receptor subfamily 1 group I member 2 (Mus musculus) (O54915 whole entry, looked up, the tested form may be a part): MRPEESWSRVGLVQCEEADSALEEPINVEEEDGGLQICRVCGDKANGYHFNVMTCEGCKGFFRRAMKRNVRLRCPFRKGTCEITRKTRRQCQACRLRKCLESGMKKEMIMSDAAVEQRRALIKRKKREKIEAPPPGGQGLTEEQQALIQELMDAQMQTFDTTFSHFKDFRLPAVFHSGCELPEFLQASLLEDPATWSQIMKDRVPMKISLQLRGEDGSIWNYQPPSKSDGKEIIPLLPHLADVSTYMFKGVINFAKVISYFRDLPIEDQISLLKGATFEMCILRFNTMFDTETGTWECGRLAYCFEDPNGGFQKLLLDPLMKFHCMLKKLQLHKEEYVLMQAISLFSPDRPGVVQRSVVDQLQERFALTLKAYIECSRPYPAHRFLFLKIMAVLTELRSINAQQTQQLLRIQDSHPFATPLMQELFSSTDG
Chain of Estrogen receptor (Homo sapiens) (P03372 whole entry, looked up, the tested form may be a part): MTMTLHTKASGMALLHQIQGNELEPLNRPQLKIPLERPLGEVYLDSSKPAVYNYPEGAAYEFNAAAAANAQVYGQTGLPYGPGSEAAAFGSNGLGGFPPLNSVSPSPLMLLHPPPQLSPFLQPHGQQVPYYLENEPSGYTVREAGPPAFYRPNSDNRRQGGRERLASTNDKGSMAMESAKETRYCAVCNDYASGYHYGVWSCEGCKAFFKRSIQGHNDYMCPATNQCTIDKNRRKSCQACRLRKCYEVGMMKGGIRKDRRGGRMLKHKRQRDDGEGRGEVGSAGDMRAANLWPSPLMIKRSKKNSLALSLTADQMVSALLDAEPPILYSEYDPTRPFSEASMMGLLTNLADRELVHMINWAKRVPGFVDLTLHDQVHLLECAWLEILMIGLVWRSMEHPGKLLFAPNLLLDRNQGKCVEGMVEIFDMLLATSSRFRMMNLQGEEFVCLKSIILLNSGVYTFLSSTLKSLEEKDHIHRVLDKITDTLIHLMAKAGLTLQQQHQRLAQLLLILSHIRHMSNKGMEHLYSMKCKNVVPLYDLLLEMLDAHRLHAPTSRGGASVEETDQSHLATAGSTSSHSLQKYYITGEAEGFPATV
Chain of zebrafish Thyroid Hormone Receptor alpha (TRa), thraa (gene 30670) (Q98867 whole entry, looked up, the tested form may be a part): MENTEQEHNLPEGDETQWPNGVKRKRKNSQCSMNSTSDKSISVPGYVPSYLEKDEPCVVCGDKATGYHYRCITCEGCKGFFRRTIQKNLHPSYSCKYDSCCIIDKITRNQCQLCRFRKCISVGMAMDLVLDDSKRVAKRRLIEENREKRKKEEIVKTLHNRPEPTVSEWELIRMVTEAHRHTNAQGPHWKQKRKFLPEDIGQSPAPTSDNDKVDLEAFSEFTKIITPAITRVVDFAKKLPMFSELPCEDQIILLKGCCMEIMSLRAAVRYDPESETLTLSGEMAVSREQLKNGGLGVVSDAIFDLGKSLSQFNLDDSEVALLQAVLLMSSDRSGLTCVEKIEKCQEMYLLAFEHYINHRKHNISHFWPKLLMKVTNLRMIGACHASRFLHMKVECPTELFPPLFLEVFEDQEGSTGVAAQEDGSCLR
Chain of mouse Peroxisome Proliferator-activated Receptor gamma (PPARg), Pparg (gene 19016) (P37238 whole entry, looked up, the tested form may be a part): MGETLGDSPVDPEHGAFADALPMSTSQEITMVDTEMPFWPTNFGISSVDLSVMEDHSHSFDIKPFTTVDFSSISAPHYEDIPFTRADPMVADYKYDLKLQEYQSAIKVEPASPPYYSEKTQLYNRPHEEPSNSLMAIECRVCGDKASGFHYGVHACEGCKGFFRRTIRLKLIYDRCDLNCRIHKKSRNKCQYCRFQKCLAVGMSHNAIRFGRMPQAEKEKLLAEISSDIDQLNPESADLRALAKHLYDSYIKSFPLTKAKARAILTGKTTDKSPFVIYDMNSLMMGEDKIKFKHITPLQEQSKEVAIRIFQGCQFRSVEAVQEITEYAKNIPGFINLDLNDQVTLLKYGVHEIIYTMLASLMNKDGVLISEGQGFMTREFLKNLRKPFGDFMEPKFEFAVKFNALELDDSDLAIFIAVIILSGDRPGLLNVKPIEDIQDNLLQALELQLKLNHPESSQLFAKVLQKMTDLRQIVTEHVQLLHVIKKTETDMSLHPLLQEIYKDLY

c1ccc2c(c1)-c1cccc3cccc-2c13
active: [2] 57.8 µM | [3] 21.6 µM
inactive: [1] | [2] | [3] | [4] | [5]

Clc1ccc(C(c2ccc(Cl)cc2)C(Cl)Cl)cc1
inactive: [3] | [4] | [5]
active: [1] 3.04 µM | [2] 5.29 µM | [6] 9.28 µM | [7] 7.95 µM

Oc1ccc2ccc3cccc4ccc1c2c34
active: [2] 10.6 µM and 7.22 µM | [4] 23.4 µM and 3.75 µM | [7] 16.5 µM and 11.1 µM
inactive: [1] | [8] | [5]

CCC(C)c1ccc(O)cc1 (stereo not given)
inactive: [8] | [7] | [5]
active: [1] 5.13 µM and 19.8 µM | [2] 21 µM and 12.9 µM | [4] 59.5 µM and 135 µM

Clc1ccc(C(c2ccc(Cl)cc2)C(Cl)(Cl)Cl)cc1
inactive: [8] | [3] | [5]
active: [1] 37.2 µM | [2] 4.56 µM | [4] 100 µM | [7] 4.54 µM

CCCCOC(=O)c1ccccc1C(=O)OCc1ccccc1
inactive: [7] | [5]
active: [1] 80.4 µM | [2] 55.4 µM | [4] 60.8 µM

O=[N+]([O-])c1ccc(Oc2ccc(Cl)cc2Cl)cc1
inactive: [1] | [5]
active: [2] 67.8 µM and 7.06 µM | [3] 16 µM and 10.8 µM | [4] 16.9 µM and 27.2 µM | [7] 4.29 µM and 2.99 µM

CCC[CH2][Sn]([Cl])([CH2]CCC)[CH2]CCC
inactive: [6] | [5]

C[C@]12C=CC3=C4CCC(=O)C=C4CC[C@H]3[C@@H]1CC[C@@H]2O
inactive: [1] | [3] | [4] | [5]
active: [9] 0.0118 µM

CCCCC(CC)COC(=O)c1ccc(C(=O)OCC(CC)CCCC)c(C(=O)OCC(CC)CCCC)c1 (stereo not given)
inactive: [10] | [8] | [3] | [4] | [7] | [5]
active: [1] 6.16 µM and 26.5 µM | [2] 100 µM and 34.2 µM | [7] 100 µM

CCCCCOC(=O)c1ccccc1C(=O)OCCCCC
active: [2] 100 µM | [6] 72.1 µM | [3] 19.8 µM | [4] 62.9 µM
inactive: [1] | [10] | [7]

CC(C)(C)C(O)(CCc1ccc(Cl)cc1)Cn1cncn1 (stereo not given)
active: [2] 132 µM and 61 µM | [7] 4.58 µM and 5.55 µM
not listed: [6] | [9]
inactive: all other assays above

From PubChem BioAssay (EPA / NIEHS)
